Experimental findings from ChEMBL document CHEMBL1961873, “Compounds: GSK PKIS; Assays: Nanosyn kinase panel” (2012) are described below.

In assay [1] the target is T1, Tyrosine-protein kinase ITK/TSK (Homo sapiens) (UniProt Q08881).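 Further: values are mean percent inhibition of ITK from the GSK PKIS screen.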
T1 sequence (whole entry): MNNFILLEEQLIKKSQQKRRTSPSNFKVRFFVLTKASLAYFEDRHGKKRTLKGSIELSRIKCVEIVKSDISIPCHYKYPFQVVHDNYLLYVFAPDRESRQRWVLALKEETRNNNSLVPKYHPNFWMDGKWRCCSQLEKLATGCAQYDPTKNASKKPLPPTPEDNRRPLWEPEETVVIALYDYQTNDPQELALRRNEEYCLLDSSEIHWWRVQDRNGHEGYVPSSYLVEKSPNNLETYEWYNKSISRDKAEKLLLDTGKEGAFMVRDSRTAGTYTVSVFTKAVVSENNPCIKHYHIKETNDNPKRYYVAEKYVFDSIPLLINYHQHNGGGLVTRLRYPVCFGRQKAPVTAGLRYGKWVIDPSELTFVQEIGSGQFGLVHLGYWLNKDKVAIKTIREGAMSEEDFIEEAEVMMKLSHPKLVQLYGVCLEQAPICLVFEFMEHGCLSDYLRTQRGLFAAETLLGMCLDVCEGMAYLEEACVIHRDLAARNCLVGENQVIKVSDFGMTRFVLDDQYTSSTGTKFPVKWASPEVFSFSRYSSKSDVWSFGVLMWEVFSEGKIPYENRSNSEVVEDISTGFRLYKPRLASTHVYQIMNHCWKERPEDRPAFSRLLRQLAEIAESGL
As to conditions: at 1 µM.

The target of assay [2] is Tyrosine-protein kinase JAK1 (Homo sapiens) (UniProt P23458). As to conditions: at 0.1 µM.
Sequence of Tyrosine-protein kinase JAK1 (Homo sapiens) (P23458 whole entry): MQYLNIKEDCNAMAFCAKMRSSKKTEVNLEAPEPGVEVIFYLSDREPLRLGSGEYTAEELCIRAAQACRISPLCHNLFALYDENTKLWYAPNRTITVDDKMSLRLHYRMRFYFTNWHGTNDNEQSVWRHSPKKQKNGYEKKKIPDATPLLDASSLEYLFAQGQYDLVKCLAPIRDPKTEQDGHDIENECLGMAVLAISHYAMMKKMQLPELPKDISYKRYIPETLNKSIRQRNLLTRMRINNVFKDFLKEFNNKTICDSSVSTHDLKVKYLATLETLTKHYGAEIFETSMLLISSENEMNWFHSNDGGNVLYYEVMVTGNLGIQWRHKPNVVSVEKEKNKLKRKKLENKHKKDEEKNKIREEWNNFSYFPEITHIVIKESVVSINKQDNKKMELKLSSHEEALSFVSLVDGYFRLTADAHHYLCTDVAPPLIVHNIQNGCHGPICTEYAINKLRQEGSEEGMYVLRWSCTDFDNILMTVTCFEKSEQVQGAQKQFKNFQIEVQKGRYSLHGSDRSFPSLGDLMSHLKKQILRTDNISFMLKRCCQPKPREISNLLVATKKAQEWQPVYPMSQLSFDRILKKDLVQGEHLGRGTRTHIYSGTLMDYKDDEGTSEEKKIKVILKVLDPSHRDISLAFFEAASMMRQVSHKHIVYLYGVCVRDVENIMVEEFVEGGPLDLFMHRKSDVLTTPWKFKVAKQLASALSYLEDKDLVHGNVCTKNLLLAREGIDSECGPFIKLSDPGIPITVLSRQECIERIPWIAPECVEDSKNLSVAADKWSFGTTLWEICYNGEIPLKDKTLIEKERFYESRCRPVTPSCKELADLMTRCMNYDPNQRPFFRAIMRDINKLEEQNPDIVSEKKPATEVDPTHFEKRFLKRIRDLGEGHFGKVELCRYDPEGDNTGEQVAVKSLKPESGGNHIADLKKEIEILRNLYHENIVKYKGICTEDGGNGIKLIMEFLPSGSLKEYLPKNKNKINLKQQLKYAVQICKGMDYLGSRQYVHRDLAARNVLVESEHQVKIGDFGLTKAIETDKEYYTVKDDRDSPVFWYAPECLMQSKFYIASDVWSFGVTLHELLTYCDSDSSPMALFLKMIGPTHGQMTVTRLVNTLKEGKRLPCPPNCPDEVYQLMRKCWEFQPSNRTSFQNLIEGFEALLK
The target is the same in assay [3]. The following applies: at 1 µM.
The target in assay [4] is Tyrosine-protein kinase JAK2 (Homo sapiens) (UniProt O60674). The following applies: at 0.1 µM.
The target is the same in assay [5]. The following applies: at 1 µM.
In assay [6] the target is T2, Tyrosine-protein kinase JAK3 (Homo sapiens) (UniProt P52333).
T2 sequence (whole entry): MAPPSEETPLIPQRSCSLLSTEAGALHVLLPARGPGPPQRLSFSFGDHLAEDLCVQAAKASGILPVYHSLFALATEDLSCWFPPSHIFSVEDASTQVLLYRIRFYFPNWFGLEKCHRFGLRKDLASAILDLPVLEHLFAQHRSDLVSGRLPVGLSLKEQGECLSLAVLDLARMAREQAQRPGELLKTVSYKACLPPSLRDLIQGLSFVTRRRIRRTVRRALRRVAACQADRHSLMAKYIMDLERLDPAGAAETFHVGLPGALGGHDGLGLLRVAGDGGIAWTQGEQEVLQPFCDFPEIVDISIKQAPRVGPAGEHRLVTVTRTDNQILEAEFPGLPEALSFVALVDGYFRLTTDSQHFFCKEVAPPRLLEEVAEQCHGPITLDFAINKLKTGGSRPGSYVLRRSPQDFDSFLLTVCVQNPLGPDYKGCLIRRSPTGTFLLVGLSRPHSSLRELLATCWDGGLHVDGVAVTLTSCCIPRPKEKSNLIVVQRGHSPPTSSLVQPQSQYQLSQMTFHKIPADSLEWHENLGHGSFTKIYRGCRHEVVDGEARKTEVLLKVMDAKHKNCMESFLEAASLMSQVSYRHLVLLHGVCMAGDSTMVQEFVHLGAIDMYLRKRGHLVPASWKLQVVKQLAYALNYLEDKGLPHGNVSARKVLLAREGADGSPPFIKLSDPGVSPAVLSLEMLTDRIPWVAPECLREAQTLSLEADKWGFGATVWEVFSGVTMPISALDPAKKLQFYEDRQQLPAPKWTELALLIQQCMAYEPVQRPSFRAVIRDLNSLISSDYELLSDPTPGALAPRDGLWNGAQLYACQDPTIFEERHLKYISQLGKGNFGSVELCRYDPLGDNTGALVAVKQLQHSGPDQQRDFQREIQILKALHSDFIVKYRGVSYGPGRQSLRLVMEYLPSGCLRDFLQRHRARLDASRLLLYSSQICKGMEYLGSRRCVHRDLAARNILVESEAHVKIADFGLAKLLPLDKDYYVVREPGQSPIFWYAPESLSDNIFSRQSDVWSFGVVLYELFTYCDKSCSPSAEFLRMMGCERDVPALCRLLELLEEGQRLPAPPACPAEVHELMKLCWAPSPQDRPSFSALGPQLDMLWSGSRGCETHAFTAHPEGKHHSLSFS
The following applies: at 0.1 µM.

Assay [7] concerns the target T2, Tyrosine-protein kinase JAK3 (Homo sapiens). As to conditions: at 1 µM.
The target in assay [8] is Vascular endothelial growth factor receptor 2 (Homo sapiens) (UniProt P35968). The following applies: at 0.1 µM.
Sequence of Vascular endothelial growth factor receptor 2 (Homo sapiens) (P35968 whole entry): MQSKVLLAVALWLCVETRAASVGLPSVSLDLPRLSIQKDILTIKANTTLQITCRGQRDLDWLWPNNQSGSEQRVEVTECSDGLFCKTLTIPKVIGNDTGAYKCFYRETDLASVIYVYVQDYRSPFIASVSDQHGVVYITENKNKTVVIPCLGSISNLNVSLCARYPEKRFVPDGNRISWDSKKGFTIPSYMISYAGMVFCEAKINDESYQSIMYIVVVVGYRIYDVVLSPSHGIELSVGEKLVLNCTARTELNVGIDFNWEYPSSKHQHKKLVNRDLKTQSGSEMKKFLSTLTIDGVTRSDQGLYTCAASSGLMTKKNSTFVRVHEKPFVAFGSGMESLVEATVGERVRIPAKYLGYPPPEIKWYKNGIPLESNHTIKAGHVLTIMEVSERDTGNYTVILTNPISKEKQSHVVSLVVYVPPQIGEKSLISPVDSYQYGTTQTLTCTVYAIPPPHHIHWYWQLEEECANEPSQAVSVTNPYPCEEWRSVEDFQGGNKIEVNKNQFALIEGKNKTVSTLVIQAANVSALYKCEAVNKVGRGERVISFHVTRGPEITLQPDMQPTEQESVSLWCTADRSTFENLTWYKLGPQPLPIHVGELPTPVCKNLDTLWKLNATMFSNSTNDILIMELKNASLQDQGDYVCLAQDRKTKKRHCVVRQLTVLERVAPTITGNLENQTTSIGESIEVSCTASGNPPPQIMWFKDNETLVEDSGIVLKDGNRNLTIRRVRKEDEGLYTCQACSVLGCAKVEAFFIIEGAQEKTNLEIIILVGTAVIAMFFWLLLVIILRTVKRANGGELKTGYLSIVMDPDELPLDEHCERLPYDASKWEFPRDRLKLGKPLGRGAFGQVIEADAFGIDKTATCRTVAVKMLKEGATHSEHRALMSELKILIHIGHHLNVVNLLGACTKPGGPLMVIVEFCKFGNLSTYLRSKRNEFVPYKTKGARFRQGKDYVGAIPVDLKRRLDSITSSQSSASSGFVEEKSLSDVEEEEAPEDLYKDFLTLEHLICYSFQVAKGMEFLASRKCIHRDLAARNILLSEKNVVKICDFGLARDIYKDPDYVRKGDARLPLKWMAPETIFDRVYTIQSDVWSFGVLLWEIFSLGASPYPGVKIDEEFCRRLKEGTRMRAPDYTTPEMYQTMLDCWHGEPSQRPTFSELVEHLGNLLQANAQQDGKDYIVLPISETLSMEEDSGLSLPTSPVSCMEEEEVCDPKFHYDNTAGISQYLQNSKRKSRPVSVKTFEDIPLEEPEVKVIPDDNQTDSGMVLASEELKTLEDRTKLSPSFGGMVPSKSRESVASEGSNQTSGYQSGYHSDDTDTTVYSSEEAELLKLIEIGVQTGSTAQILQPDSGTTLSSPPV
The target is the same in assay [9]. The following applies: at 1 µM.
Assay [10] addresses Mast/stem cell growth factor receptor Kit (Homo sapiens) (UniProt P10721). As to conditions: at 0.1 µM.
Assay [11] shares this target. As to conditions: at 1 µM.
For assay [12], the system named is Mast/stem cell growth factor receptor Kit (Homo sapiens), P10721 [D816V]. As to conditions: at 0.1 µM.
Sequence of Mast/stem cell growth factor receptor Kit (Homo sapiens), P10721 [D816V] (P10721 whole entry D816V): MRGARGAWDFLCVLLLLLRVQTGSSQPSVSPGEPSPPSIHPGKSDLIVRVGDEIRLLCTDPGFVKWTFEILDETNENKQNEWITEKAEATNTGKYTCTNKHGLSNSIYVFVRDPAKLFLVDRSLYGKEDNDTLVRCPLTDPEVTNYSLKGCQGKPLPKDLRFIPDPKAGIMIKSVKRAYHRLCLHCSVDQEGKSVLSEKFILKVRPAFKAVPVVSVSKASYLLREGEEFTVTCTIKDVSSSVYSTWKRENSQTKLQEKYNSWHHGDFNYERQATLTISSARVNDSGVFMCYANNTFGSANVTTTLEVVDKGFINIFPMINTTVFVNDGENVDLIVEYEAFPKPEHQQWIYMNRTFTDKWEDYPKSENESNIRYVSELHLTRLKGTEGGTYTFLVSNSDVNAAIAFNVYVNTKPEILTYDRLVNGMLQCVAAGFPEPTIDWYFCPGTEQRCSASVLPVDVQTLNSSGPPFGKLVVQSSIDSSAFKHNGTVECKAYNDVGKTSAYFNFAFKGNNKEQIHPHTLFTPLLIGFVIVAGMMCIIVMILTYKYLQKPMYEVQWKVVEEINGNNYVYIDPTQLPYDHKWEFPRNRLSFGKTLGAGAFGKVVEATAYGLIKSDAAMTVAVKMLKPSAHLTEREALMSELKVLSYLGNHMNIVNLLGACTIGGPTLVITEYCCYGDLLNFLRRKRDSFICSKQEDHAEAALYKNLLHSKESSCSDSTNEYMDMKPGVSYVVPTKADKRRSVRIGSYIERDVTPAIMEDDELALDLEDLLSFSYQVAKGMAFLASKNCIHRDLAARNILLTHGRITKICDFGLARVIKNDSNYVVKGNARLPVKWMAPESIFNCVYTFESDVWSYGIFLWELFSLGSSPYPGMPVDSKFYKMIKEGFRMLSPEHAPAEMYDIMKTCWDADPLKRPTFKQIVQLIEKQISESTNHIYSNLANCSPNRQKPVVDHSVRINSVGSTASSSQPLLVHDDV
The test system is the same in assay [13]. As to conditions: at 1 µM.
The test system of assay [14] is Mast/stem cell growth factor receptor Kit (Homo sapiens), P10721 [T670I]. The following applies: at 0.1 µM.
Sequence of Mast/stem cell growth factor receptor Kit (Homo sapiens), P10721 [T670I] (P10721 whole entry T670I): as the sequence (P10721 whole entry D816V) above, with T670I, V816D counted along it
Assay [15] shares this test system. The following applies: at 1 µM.
The subject of assay [16] is Mast/stem cell growth factor receptor Kit (Homo sapiens), P10721 [V560G]. The following applies: at 0.1 µM.
For assay [17] the test system is unchanged. The following applies: at 1 µM.
Assay [18] has as its target Tyrosine-protein kinase Lck (Homo sapiens) (UniProt P06239). As to conditions: at 0.1 µM.
The target is the same in assay [19]. The following applies: at 1 µM.
Assay [20] deals with Leukocyte tyrosine kinase receptor (Homo sapiens) (UniProt P29376). The following applies: at 0.1 µM.
Sequence of Leukocyte tyrosine kinase receptor (Homo sapiens) (P29376 whole entry): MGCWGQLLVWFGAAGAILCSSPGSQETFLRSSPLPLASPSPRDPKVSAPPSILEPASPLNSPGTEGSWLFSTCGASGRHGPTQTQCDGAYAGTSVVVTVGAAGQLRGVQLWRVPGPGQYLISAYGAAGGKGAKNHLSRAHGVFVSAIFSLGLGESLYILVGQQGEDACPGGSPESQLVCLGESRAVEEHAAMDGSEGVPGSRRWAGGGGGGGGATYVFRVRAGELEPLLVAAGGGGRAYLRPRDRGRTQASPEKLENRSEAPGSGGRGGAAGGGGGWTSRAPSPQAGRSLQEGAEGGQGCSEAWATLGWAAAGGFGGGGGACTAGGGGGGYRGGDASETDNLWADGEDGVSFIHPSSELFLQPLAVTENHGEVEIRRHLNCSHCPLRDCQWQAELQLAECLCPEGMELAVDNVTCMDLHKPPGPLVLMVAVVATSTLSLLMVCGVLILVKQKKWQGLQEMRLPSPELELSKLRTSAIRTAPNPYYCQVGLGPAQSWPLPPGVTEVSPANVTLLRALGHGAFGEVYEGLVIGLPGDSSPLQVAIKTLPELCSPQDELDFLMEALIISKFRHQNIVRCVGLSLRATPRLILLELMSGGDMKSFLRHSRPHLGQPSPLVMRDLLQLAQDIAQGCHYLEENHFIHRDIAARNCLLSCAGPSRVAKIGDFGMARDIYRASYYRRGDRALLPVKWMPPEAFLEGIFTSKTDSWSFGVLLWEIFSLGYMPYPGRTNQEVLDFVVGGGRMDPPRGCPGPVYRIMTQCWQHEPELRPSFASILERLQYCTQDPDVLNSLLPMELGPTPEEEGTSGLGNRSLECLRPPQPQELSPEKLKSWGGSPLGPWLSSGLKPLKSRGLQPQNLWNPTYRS

“And” between values parts separate entries of the source, which are not always exact repeats. Identical values can stand only once.

Sequence of Mast/stem cell growth factor receptor Kit (Homo sapiens) (P10721 whole entry): as the sequence (P10721 whole entry D816V) above, with V816D counted along it
Sequence of Tyrosine-protein kinase Lck (Homo sapiens) (P06239 2-509 limits assumed): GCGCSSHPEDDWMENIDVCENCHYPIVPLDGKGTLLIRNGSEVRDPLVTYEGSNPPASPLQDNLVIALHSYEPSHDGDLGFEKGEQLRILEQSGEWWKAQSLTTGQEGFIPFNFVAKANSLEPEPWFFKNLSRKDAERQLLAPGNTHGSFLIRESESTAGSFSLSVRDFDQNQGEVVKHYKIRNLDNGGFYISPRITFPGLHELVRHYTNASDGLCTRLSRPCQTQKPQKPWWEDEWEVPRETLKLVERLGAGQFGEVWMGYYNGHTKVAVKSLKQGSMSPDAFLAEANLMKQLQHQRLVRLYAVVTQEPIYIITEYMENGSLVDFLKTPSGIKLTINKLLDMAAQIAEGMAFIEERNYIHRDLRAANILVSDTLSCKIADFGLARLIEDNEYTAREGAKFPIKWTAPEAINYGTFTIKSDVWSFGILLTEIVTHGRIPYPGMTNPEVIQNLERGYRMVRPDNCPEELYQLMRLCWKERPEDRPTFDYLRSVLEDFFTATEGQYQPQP
Sequence of Mast/stem cell growth factor receptor Kit (Homo sapiens), P10721 [V560G] (P10721 whole entry V560G): as the sequence (P10721 whole entry D816V) above, with V560G, V816D counted along it

Take `Nc1nonc1-c1nc2cnccc2n1C1CC1`: the inhibition is 1.67% and -2.42% in assay [1]; 0.26% and 0.62% in [2]; -0.07% and 3.24% in [3]; 0.87% and 1.12% in [4]; 3.76% and 0.55% in assay [5]; 4.13% and -4.12% in [6]. For the same compound, the inhibition in assay [7] was 4.66% and -3.11%; in assay [8], 14.3% and 13.8%; in assay [9] it was 54.2% and 52%; in assay [10], 4.06% and 2.58%; in assay [11], 14.9% and 15.5%; in [12], 3.53% and 1.67%. In addition, the inhibition in [13] was 3.46% and 2.18%; in [14], 1.4% and 2.21%; in assay [15], 6.91% and 8.64%; in assay [16], -1.94% and 0.52%; in assay [17], -1.23% and -2.01%; in [18] it was 3.06% and -3.03%. Further, the inhibition in [19] was 3.02% and -1.62%; in [20], 2.93% and 1.07%.
In the case of `COC(=O)Nc1nc2cc(Oc3ccc(NC(=O)Nc4ccccc4)cc3)ccc2[nH]1`, the inhibition in assay [1] is 1.86%; in assay [2], 3.81%; in assay [3], 9.99%; in assay [4], 0.07%; in assay [5] it was 1.12%; in [6] it was -1.68%. Further, the inhibition was -0.28% in assay [7]; 4.55% in assay [8]; 7.27% in assay [9]; 29.2% in assay [10]; 68% in [11]; 2.82% in assay [12]. Also, the inhibition in assay [13] came out at 12%; in [14], 4.22%; in assay [15], 8.76%; in assay [16], 25.3%; in assay [17] it was 67.9%; in assay [18], 2.87%. In addition, the figures for the inhibition in assay [19] and in [20] were 4.96% and 2.55%, respectively.
Take `CNC(=O)c1cncc(/C=C/c2ccccc2C)c1`: the inhibition in assay [1] is 2.59%; in assay [2], 6.31%; in assay [3], 12.7%; in assay [4] it was 1.48%; in [5], 1.45%; in assay [6], -0.66%. The inhibition in assay [7] came out at 0.49%; in assay [8], 4.29%; in assay [9], 7.71%; in assay [10] it was 5.02%; in [11], 14.5%; in [12], 1.55%. Further, the inhibition in [13] came to 3.24%; in [14] it was 3.26%; in assay [15], 4.48%; in assay [16] it was 3.49%; in [17], 5.75%; in assay [18] it was 1.99%. The inhibition in assay [19] was 7.19%; in assay [20] it was 2.41%.
In the case of `COc1cccc(Nc2nccc(-c3cnn4ncccc34)n2)c1`, the inhibition in assay [1] is 6.45%; in [2] it was -0.13%; in assay [3], 13.2%; in assay [4], 1.95%; in assay [5], 29.2%; in assay [6] it was 2.03%. The inhibition was 44.2% in assay [7]; 9.69% in assay [8]; 42.1% in assay [9]; 89.5% in assay [10]; 99.3% in assay [11]; -1.05% in [12]. Besides, the inhibition in [13] came to 4.28%; in assay [14] it was 60.9%; in assay [15] it was 95.3%; in assay [16], 40.2%; in [17], 78.3%; in assay [18], 3.11%. Further, the results for the inhibition in assay [19] and in [20] were 11.2% and 4.15%, respectively.
`Cc1ccc(-c2cc3c(NC(=O)C4CC4)ncnc3o2)cc1`: the inhibition in assay [1] was 2.63%; in [2], 2.29%; in assay [3], 1.7%; in assay [4], 2.06%; in assay [5], 2.55%; in assay [6] it was -0.9%. The inhibition in [7] is 2.42%; in assay [8] it was 6.12%; in assay [9], 13.4%; in assay [10], 8.72%; in [11], 32.2%; in assay [12], 4.08%. In addition, the inhibition in assay [13] is 5.68%; in [14], 4.38%; in assay [15], 8.01%; in assay [16], -2.51%; in assay [17], 0.4%; in assay [18] it was 2.92%. In addition, the results for the inhibition in assay [19] and in assay [20] were 11.2% and 4.28%, respectively.
In the case of `NC(=O)c1ccc2c(-c3ccnc(NCCCO)n3)c(-c3ccc(F)cc3)nn2c1`, the inhibition was 1.77% in assay [1]; 0.15% in assay [2]; 4.59% in [3]; 1.16% in assay [4]; 2.01% in assay [5]; -1.31% in assay [6]. The inhibition was -0.86% in [7]; 6.05% in assay [8]; 16.6% in assay [9]; 6.24% in [10]; 25.4% in assay [11]; 8.24% in assay [12]. The inhibition was 1.86% in assay [13]; 4.73% in assay [14]; 2.71% in assay [15]; -0.84% in assay [16]; 0.77% in [17]; 2.46% in [18]. Also, the inhibition is 8.13% in [19] and 4.67% in assay [20].
As to `Nc1nccc(-c2c(-c3ccc(F)cc3)ncn2C2CCNCC2)n1`, the inhibition in assay [1] was -0.06% and 1.58%; in assay [2], -5.03% and -2.79%; in assay [3], 1.1% and 3.47%; in assay [4], -1.85% and 0.8%; in assay [5], -1.57% and 1.93%; in [6] it was 0.47% and 0.86%. The inhibition in assay [7] is 2.72% and 2.66%; in [8] it was -2.27% and 1.08%; in [9] it was 2.47% and 2.78%; in [10], -3.74% and 1.54%; in assay [11] it was -2.8% and 0.85%; in assay [12] it was 13% and -2.76%. The inhibition in [13] is 1.63% and 3.54%; in assay [14], -2.81% and 0.49%; in assay [15], -3.42% and -0.01%; in assay [16], 1.31% and 1.87%; in assay [17], 3.68% and 1.62%; in assay [18] it was 1.27% and 4.01%. Also, the inhibition in assay [19] was 14.3% and 17.1%; in [20], -2.04% and 0.7%.

In general, inhibition refers to the relative decrease from the control value, in per cent.
